# Source: PubChem
# ELG1 repair inh: inhibitors of ELG1-dependent DNA repair in HEK293T cells; HEK293T ELG1-luciferase reporter, luminescence, 16 h; DNA damage induced by 5-fluorouridine; Potency, µM (series often up to 46.1 µM), without a hit: top-dose activity change, negative = inhibition, actives largely listed as inhibitors; 2.3% of 330,000 active; AID 504467; also: % is scaled to controls: 0 for no effect and ±100 for the full control effect; nearly all actives have a fitted effect of over 55% in size
#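 Step one: seed 2,000 cells per well. Step two: pin-transfer compound or DMSO alongside 5-fluorouridine. Step three: incubate 16 hr, 37 °C, 5% CO2. Step four: add ONE-Glo, wait 30 min, read luminescence.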
# FLuc counter: firefly luciferase modulation, counter-screen for miR-21 project; 6.9% of 360,000 active; P08659; AID 588342; purified FLuc, Km substrates, luminescence inhibition; Potency, µM (series often up to 57.5 µM), without a hit: at the top dose activity change, negative = inhibition, most hits filed as inhibitors;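 also: plate controls were vehicle for no effect and reference inhibitor for full effect; nearly all actives have a fitted effect of over 55% in size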
# Target sequence (P08659 whole entry, looked up): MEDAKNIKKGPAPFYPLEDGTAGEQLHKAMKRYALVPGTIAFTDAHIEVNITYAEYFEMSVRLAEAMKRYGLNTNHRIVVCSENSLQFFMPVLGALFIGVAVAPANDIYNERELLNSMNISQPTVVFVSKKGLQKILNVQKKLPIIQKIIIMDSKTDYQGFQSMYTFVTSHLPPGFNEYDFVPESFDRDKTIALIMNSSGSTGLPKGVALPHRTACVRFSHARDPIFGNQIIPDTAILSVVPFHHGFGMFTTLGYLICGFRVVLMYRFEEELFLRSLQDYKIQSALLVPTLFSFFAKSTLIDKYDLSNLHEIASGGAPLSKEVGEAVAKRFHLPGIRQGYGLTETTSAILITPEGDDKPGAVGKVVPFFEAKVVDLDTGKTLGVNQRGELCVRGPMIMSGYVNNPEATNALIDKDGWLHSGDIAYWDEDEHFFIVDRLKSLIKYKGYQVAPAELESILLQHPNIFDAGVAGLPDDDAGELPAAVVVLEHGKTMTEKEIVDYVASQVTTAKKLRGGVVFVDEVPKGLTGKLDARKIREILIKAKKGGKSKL
#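 Purified P. pyralis luciferase (10nM final) with 10uM D-luciferin and 10uM ATP (Km levels) in 50mM Tris acetate pH 7.5, 10mM Mg acetate, 0.01% Tween-20, 0.05% BSA; qHTS 6-point titration, ~60 µM downward; luminescence read.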
# ELG1 genotox: inducers of genotoxicity in HEK293T ELG1-luciferase cells. HEK293T ELG1-luciferase reporter, luminescence, 16 h. Potency, µM (titrated, usually from 46 µM), inactives show at the top dose activity change, positive = activation, most hits filed as activators. 1.3% of 330,000 active. AID 504466; also: % of control where 0% means no effect; nearly all actives have a fitted effect of over 60% in size
#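 Genotoxic stress is detected as increased luminescence from luciferase-tagged ELG1 in HEK293T cells, measured with ONE-Glo after a 16 hr treatment at 37 °C.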
# Rab9 prom act: activates the Rab9 promoter. Potency, µM (top dose mostly 9.22 µM), without a hit: at the highest dose activation, negative = inhibition, actives largely listed as activators. Huh7 Rab9 promoter-luciferase reporter, luminescence, 24 h. 2.8% of 320,000 active; also: % of control where 0% means no effect; nearly all actives have a fitted effect of over 60% in size
#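 Using Huh7 cells stably transfected with Rab9 promoter–luciferase, compounds were incubated 24 h at 37 °C, 5% CO2; luciferase luminescence was read 10 min after reagent addition.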
# NPC1 prom act: activates the NPC1 promoter; Huh7 NPC1 promoter luciferase reporter, 24 h; 2.4% of 320,000 active; Potency, µM (top dose mostly 9.22 µM), inactives show at the top dose activation, actives largely listed as activators; also: % of control where 0% means no effect; nearly all actives have a fitted effect of over 60% in size
#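 Luciferase expression driven by the NPC1 promoter was measured in stably transfected Huh7 cells after a 24 h compound incubation, using a luciferase reagent and a luminescence read.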
# SMN2 splice up: enhancers of SMN2 splice variant expression. HEK293 SMN2-luciferase splicing reporter, luminescence, 30-36 h. Potency, µM (series often up to 46.1 µM), for inactives: top-dose activity change, positive = activation, hits mostly activators. 2.8% of 210,000 active; also: % of control where 0% means no effect; nearly all actives have a fitted effect of over 55% in size
#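 HEK293 cells carry an SMN2 minigene-luciferase reporter in which exon 7 inclusion puts luciferase in frame. Cells were seeded at 2000 cells/well, attached for 10-12 hours, then exposed to compounds for 30-36 hours at 37C before ONE-Glo luminescence.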
# Active calls of the source: *; ? = inconclusive; · = no result given; [ ] = remark or other dose. Shown are actives, neighbours in structure and some others; about 9.2% of the full set was active somewhere. Calls follow the shape of the dose curve; as a rule, active = well fitted curve in the direction sought with a large enough effect; inconclusive = small, poorly fitted or top-dose-only effect, or another doubt; inactive = no such curve, though single readings can be large; an effect the other way counts as inactive or inconclusive. Potency is read from the fitted curve at half-maximal effect.
SMILES,ELG1 repair inh,FLuc counter,ELG1 genotox,Rab9 prom act,NPC1 prom act,SMN2 splice up
Cc1ccc2c(c1)c1c(c(=O)n(-c3cccc(Cl)c3)c(=O)n1C)n2C,·,0%,·,·,·,·
CCOC(=O)Cc1ccc(NC(=O)N2CCC(CN3CCCCCC3)CC2)cc1,·,-1%,·,·,·,·
COc1cc(N2Cc3ccccc3C2)ccc1C=O,?,21µM*,4µM*,?,?,·
O=C(CCCC(=O)N(c1ccc(F)cc1)C(C(=O)NC1CCCC1)c1ccc(O)cc1)Nc1ccccn1 (stereo not given),-3%,0%,-8%,4%,-1%,·
CCSc1nsc(NC(=O)Nc2cccc(OC)c2)n1,-9%,21µM*,-10%,20%,25%,·
CC1(C)OC(=O)C(=CNc2cccc(O)c2)C(=O)O1,-12%,?,3%,0%,9%,4%
CCOCCN1CCN(c2c(CC)c(C)nc3cc(-c4cc(OC)cc(OC)c4)nn23)CC1,6.5µM*,-7%,-6%,1%,-8%,-60%
Nc1ccc(S(=O)(=O)Nc2nccc(/C=C/c3ccc([N+](=O)[O-])cc3)n2)cc1,?,3%,16%,-2%,-5%,·
COc1ccc(NC(=O)c2nnn(Cc3ccccc3C)c2N)c(OC)c1,·,-2%,·,·,·,-12%
Cc1ccc(O)c(NC(=O)c2onc(C)c2Cl)c1,?,17µM*,?,-6%,18%,·
O=C(Nc1ccc(Nc2ccccc2)cc1)c1ccc(Br)o1,?,19µM*,13%,?,30%,7%
O=C(NCC1CCCO1)C(c1ccncc1)N(Cc1cccs1)C(=O)CN1C(=O)c2ccccc2S1(=O)=O (stereo not given),-6%,13µM*,10%,-4%,-3%,·
COc1cccc(C(=O)Nc2cccc(OCC(=O)O)c2)c1,16%,24µM*,2%,-3%,-4%,14%
O=C(COc1cccnc1[N+](=O)[O-])NCc1ccccc1,?,1%,5%,-4%[1.84 µM],-6%,·
Cc1cc(NC(=O)COC(=O)C2CCN(S(=O)(=O)c3ccccc3)CC2)c([N+](=O)[O-])cc1C,26%,5%,9%,-4%,3%,·
CC(C)C(=O)Nc1ccc(NC(=O)c2ccc([N+](=O)[O-])cc2Cl)cc1,-15%,2%,0%,-2%,-4%,-12%
CC(=O)N1CCN(C(=O)COC(=O)c2oc3ccccc3c2C)CC1,-17%,-1%,4%,-1%,1%,·
O=c1c(-c2ccc(O)cc2)coc2cc(O)ccc12,·,·,·,10µM*,9.2µM*,13µM*
O=C(Nc1n[nH]c(C2CCCCC2)n1)C1CCCCC1,?,-12%,21µM*,15%,11%,0.11µM*
Cc1cccc(C(=O)N2CCN(c3ncnc4c3cnn4-c3ccccc3)CC2)c1,15µM*,-1%,-14%,0%,5%,-79%
CC(C)(C)OC(=O)n1cc(/C=N/NC(=O)c2ccco2)c2ccccc21,?,9.5µM*,8%,17%,22%,·
O=C(c1cc[n+]([O-])cc1)N1CCc2c([nH]c3ccccc23)C1c1ccccc1Cl (stereo not given),-13%,-2%,-3%,-5%,-2%,·
O=C(N=Nc1c(O)[nH]c2ccc(Br)cc12)c1cc(-c2cccs2)nc2ccccc12,15%,-7%,6%,-3%,-5%,-68%
CC(=O)COC(=O)c1cc(-c2ccc(C)cc2)nc2ccccc12,?,17µM*,6%,24%,16%,·
C[C@H]1CN([C@@H](C)CO)C(=O)c2cccc(NC(=O)c3cnccn3)c2O[C@@H]1CN(C)S(=O)(=O)c1ccc(F)cc1,10%,·,-1%,·,·,·
SMILES,ELG1 repair inh,FLuc counter,ELG1 genotox,Rab9 prom act,NPC1 prom act,SMN2 splice up
COc1ccc(OC)c2c(N3CC(C)OC(C)C3)cc(C(F)(F)F)nc12 (stereo not given),?,7.6µM*,?,3.2µM*,2.8µM*,·
COc1cccc(CSc2nc3n(n2)C(CC(C)C)C(C(=O)Nc2ccccc2OC)=C(C)N3)c1 (stereo not given),·,1%,·,·,·,·
COC(=O)/C(=C1\OC(=O)C(c2ccccc2)C1=O)c1ccccc1 (stereo not given),·,·,·,·,·,13µM*
Cc1ccc(C(=O)Nc2cccc(S(=O)(=O)N3CCCCC3)c2)cc1[N+](=O)[O-],11µM*,-14%,-5%,-11%,-5%,·
O=C(c1ccc(Cl)c([N+](=O)[O-])c1)N1CCCc2ccccc21,?,19µM*,16%,2%,-2%,·
COc1ccc(NC(=O)CCSc2ccc(F)cc2)cc1,?,15µM*,?,3.5µM*,?,·
CCn1c(SCC(=O)Nc2ccc(C(C)=O)cc2)nc2nc3c(cc2c1=O)COC(C)(C)C3,?,-17%,?,?,19%,·
Cc1ccc(-n2ncc3c(=O)n(CC(=O)N4CCCc5ccccc54)cnc32)cc1C,23µM*,4%,-6%,0%,1%,-53%
C=CCOc1ccc(/C=C(\C#N)C(=O)Nc2ccccn2)cc1,0%,2.1µM*,-1%[9.26 µM],4%,1%,·
CCN(CC)C(=O)CSc1nc2c(sc(=S)n2-c2ccccc2)c(=O)n1Cc1ccco1,23µM*,1%,-24%,1%,-3%,-17%
O=C1Cc2ccccc2N1c1ccccc1,4%,2%,-7%,4%,3%,5%
Cc1cccnc1NC(=O)c1ccc(NS(=O)(=O)/C=C/c2ccccc2)cc1,-9%,2%,-6%,-2%,0%,·
CN(C(=O)COC(=O)c1c2c(nc3ccccc13)CCCC2)c1c(N)n(Cc2ccccc2)c(=O)[nH]c1=O,0%,-2%,4%,-1%,1%,·
COc1ccc(C(CNC(=O)c2cc(C)on2)N(C)C)cc1 (stereo not given),-2%,0%,1%,4%,0%,·
C=CCNC(=O)C1CCN(c2nc(C)cc(-c3ccccc3)n2)CC1,?,19µM*,?,3.5µM*,3.5µM*,8.9µM*
Cc1cccn2c(=O)c3cc(C(=O)NCc4ccco4)c(=N)n(CCc4ccccc4)c3nc12,0%,-6%,4%,0%,1%,·
Cc1nn2c(-c3ccncc3)ccnc2c1Cl,18%,-2%,7%,-4%,-5%,-3%
Cc1nn(C)cc1S(=O)(=O)N1CCN(c2cccc(Cl)c2)CC1,-8%,2%,0%,5%,-4%,·
Cc1c2cnn(CC(=O)NCC(C)c3ccccc3)c(=O)c2c(C)n1Cc1cccc(Cl)c1 (stereo not given),·,-2%,·,·,·,0%
O=C(Cn1nnc2ccccc21)c1ccc(Br)cc1,?,24µM*,10%,?,30%,·
CCNC(=O)c1ccc(CSc2nc3ccccc3s2)cc1,-1%,5.4µM*,11%,-1%,6%,·
CCN(CC(=O)Nc1c(F)cccc1F)C(=O)c1cc(S(=O)(=O)N2CCOCC2)ccc1N1CCCC1,1%,2%,-3%,-5%,-2%,·
O=C(O)c1ccc(Nc2ncnc3scc(-c4ccccc4)c23)cc1,-7%,-18%,3%,-2%,-4%,·
c1ccc(N2CCN(c3nc4cc5c(cc4s3)OCCO5)CC2)cc1,?,?,5%,?,?,10µM*
